Shn3 inh set2 = reduction of Shn3 3'UTR firefly luciferase signal, primary screen, Schnurri-3 inhibitor project, cell-based, Clone20 osteoblasts, set 2 | Clone20 osteoblast Shn3 3'UTR firefly luciferase, 24 h | 0.52% of 360,000 active | inhibition, % at 12.5 µM | AID 588674, 2011;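 active = mean inhibition of at least 75% with every replicate also reaching 75%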
HIF-2a block = HIF-2a reporter inhibitors, primary screen, luminescence, 786-0 RCC cells | 786-0 RCC cells HIF-2a reporter, luciferase luminescence, overnight | inhibition, % at 18.8 µM | 0.72% of 360,000 active;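 active = inhibition of the luminescence signal of 40% or more relative to plate controls, in a single-dose primary screen at 18.75 µM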
KKLEB cytotox = cytotoxicity in KKLEB CF airway cells, primary screen, cytotoxicity control for CF NF-kB inhibitor project, cell-based, uHTS, fluorescence assay plates. KKLEB CF airway cells viability, ATPlite luminescence, overnight; active compounds read low; cells stimulated with P. aeruginosa culture filtrate. activity change (cytotoxicity), % at 5 µM. 0.36% of 360,000 active;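 active = corrected activity change at or below -50% at 5 µM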
CF NFkB block = inhibitors of PAF-induced NF-kB signaling, primary screen, cell-based, GFP fluorescence, uHTS | 0.86% of 360,000 active | inhibition, % at 5 µM | KKLEB NF-kB-GFP reporter, GFP fluorescence overnight | AID 588850, 2011;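 active = at least 50% inhibition at 5 µM, scaled per plate between neutral and stimulator controls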;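 note: PAF is a Pseudomonas aeruginosa culture filtrate used as stimulus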
Peg3 promoter = Peg3 promoter-driven luciferase inhibitors, primary screen, cell-based, HeLa, luciferase luminescence. HeLa PEG-Prom luciferase reporter, overnight. inhibition, % at 20 µM. 1.7% of 360,000 active. AID 588405, 2011;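 active = inhibition of at least 50% at 20 µM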
Mdm2-MdmX confirm = retested Mdm2-MdmX interaction blockers, confirmation, cell-based, luminescence, single concentration, set 2 | shares compounds with HIF-2a block | SaOS-2 split-luciferase Mdm2/MdmX complementation | inhibition, % at 8 µM | 99% of 740 active;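 active = mean inhibition of the luminescence signal across two replicates at or above 26 percent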
HIF-2a inh conf = HIF-2a reporter inhibitor retest, confirmation, luminescence, 786-0 RCC cells; shares compounds with HIF-2a block; 56% of 1,800 active; inhibition, % at 18.8 µM; HIF-2a luciferase reporter luminescence, overnight;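 active = mean inhibition across four replicates of at least 40 percent at the single tested concentration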
HIF-1a cs = HIF-1a luciferase reporter signal reduction – MiaPaCa-2 cells, single concentration, counter-screen for HIF-2a inhibitor project, confirmation | shares compounds with HIF-2a block | MiaPaCa-2 HIF-1a luciferase reporter, desferoxamine, overnight | inhibition, % at 18.8 µM | 72% of 1,800 active | AID 651589, 2012;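 active = mean inhibition of the reporter signal across four replicates at the single tested dose of 50% or more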
Each line names hits and unclear results; the compound was inactive in the other large screens (follow-up assays come after a bar, where shown). Most compounds without a hit are left out; they make up all but 2.6% or so of the library.

Cc1nn(-c2ccccc2)c(Cl)c1/C=N/Nc1ccc(Cl)c(C(=O)O)c1	HIF-2a block 61 | HIF-2a inh conf 56 | HIF-1a cs inactive
O=C(O)c1ccc2c(=O)n3c(nc2c1)/C(=C/c1cccc(Cl)c1Cl)CC3	none
O=C(c1ccccc1[N+](=O)[O-])N1CCN(c2ccc(N3CCOCC3)nn2)CC1	none
CCS(=O)(=O)c1ncc(Cl)c(C(=O)Nc2ccc(S(=O)(=O)N3CCC(C)CC3)cc2)n1	Shn3 inh set2 99, HIF-2a block 86, KKLEB cytotox -105, CF NFkB block 98, Peg3 promoter 105 | Mdm2-MdmX confirm 103 | HIF-2a inh conf 99 | HIF-1a cs 103
Cn1c(=O)[nH]c(=O)c2c1nc(NCCN)n2CCOc1ccccc1	none
CN(C)CCNC(=O)Nc1ccc([N+](=O)[O-])cc1	none
CN(C)c1ccc(C(=S)NCc2ccco2)cc1	HIF-2a block 52 | HIF-2a inh conf inactive | HIF-1a cs inactive
COC(=O)C12OCC34C(CC5C(C)=C(O)C(=O)CC5(C)C3C(O)C1O)OC(=O)C(OC(=O)C=C(C)C)C24 (stereo unspecified)	Shn3 inh set2 99.1, HIF-2a block 67.8, CF NFkB block 93.5, Peg3 promoter 100.0 | HIF-2a inh conf 59.9 | HIF-1a cs 105.4
COc1ccc(C(=O)N=C2SC3CS(=O)(=O)CC3N2Cc2ccc(F)cc2)cc1 (stereo unspecified)	none
COC(=O)CCSc1cc(NCCOC(C)=O)c([N+](=O)[O-])c2nonc12	none
CC(C)NCC(O)Cn1c2c(c3ccccc31)CCc1c-2cnn1-c1ccccc1 (stereo unspecified)	HIF-2a block 41, Peg3 promoter 104 | HIF-2a inh conf inactive | HIF-1a cs 105
CC(=O)OC(C)(C)/C=C/C(=O)[C@](C)(O)C1[C@H](O)C[C@@]2(C)C3CC=C4C(C=C(O[C@@H]5O[C@H](CO)[C@@H](O)[C@H](O)[C@H]5O)C(=O)C4(C)C)[C@]3(C)C(=O)C[C@]12C (stereo partly specified)	HIF-2a block 46, KKLEB cytotox -68, CF NFkB block 74, Peg3 promoter 57 | HIF-2a inh conf inactive | HIF-1a cs inactive
O=C(O)CCSc1nc2ccccc2s1	HIF-2a block 89 | HIF-2a inh conf 97 | HIF-1a cs 92
CC1CCCCN1CC(O)COCc1ccc(Cl)cc1 (stereo unspecified)	none
CC1=CC(C)(C)Nc2ccc(OC(=O)C(C)N3C(=O)c4ccccc4C3=O)cc21 (stereo unspecified)	HIF-2a block 78.2 | HIF-2a inh conf 89.7 | HIF-1a cs 93.7
CN(C)CCNC(=O)c1cccc(-c2cc(NC=O)c3ncc(-c4cccc(C(F)(F)F)c4)n3c2)c1	HIF-2a block 95, Peg3 promoter 98 | HIF-2a inh conf inactive | HIF-1a cs 106
O=c1[nH]cc(S(=O)(=O)N2CCCc3ccccc32)c(=O)[nH]1	none
Cn1c(O)c(N=NC(=O)c2cc(-c3cccs3)nc3ccccc23)c2ccccc21	none
CC(=O)N1CCSc2ccc(S(=O)(=O)Nc3ccccc3C)cc21	none
Cc1ccccc1C(=O)N1CCN(c2ccc(NC(=O)c3ccc([N+](=O)[O-])o3)cc2)CC1	Shn3 inh set2 99, HIF-2a block 96, CF NFkB block 64, Peg3 promoter 101 | HIF-2a inh conf inactive | HIF-1a cs 100
CCOc1ccc(/C=C2\CCc3ccccc3C2=O)cc1	none
COc1ccc(NC(=O)c2c(F)cccc2Cl)cc1S(=O)(=O)N1CCOCC1	none
COc1ccccc1/C=C1\SC(=S)N(CCC(=O)NNC(=O)c2ccccc2O)C1=O	none
C=C1C(=O)OC2C=C(CO)C3OC3C3OC3(C)CC(OC(=O)/C(=C/C)COC(C)=O)C12 (stereo unspecified)	Shn3 inh set2 93, HIF-2a block 85, KKLEB cytotox -92, CF NFkB block 82, Peg3 promoter 106 | HIF-2a inh conf 93 | HIF-1a cs 107
CCCCC(=O)NC(c1ccc(Cl)cc1Cl)c1ccc2cccnc2c1O (stereo unspecified)	Shn3 inh set2 93, Peg3 promoter 54 | Mdm2-MdmX confirm 85
CCN(CC)CCCN=C1N[C@@H](c2cccc(F)c2)C(C(=O)OC)=C(C)N1Cc1ccccc1	Peg3 promoter 97 | Mdm2-MdmX confirm 102
Brc1cc(Br)c2ncnc(N3CCCCC3)c2c1	HIF-2a block 54, CF NFkB block 52, Peg3 promoter 56 | HIF-2a inh conf inactive | HIF-1a cs 88
COc1ccc2[nH]cc(C(=O)CN3CC(C)CC(C)C3)c2c1 (stereo unspecified)	none
COc1cc(CNC2CCCC2)cc(Cl)c1OCc1ccccc1Cl	HIF-2a block 82.0, Peg3 promoter 94.2 | HIF-2a inh conf inactive | HIF-1a cs 106.6
COc1ccc(-c2cc(N)n(S(=O)(=O)c3c(F)c(F)c(F)c(F)c3F)n2)cc1OC	HIF-2a block 86.3, Peg3 promoter 109.7 | HIF-2a inh conf 99.5 | HIF-1a cs 104.0
COC(=O)C1=C(C)N(c2cc(C)cc(C)c2)/C(=C/c2ccc(O)cc2)C1=O	HIF-2a block 44 | HIF-2a inh conf inactive | HIF-1a cs 61
COc1ccc(C(=O)Nc2nc3ccccc3[nH]2)cc1	HIF-2a block 49 | HIF-2a inh conf 64 | HIF-1a cs 68
NC(=O)c1ccc(NC(=O)C#Cc2ccccc2)cc1	Peg3 promoter 58 | Mdm2-MdmX confirm 101
O=c1cc(CN2CCN(c3ccccc3F)CC2)c2cc(O)c(-c3ccccc3)cc2o1	none
Cc1ccc(Sc2c([N+](=O)[O-])c(=O)n(C)c3ccccc23)cc1	HIF-2a block 52 | HIF-2a inh conf inactive | HIF-1a cs 87
COc1ccc(OC)c2sc(N(CCN(C)C)C(=O)/C=C/c3cccs3)nc12	Shn3 inh set2 inconclusive, HIF-2a block 78, KKLEB cytotox -98, CF NFkB block 68, Peg3 promoter 104 | HIF-2a inh conf inactive | HIF-1a cs 72
Cc1csc(NC(=O)CCNC(=O)c2ccccc2Cl)n1	none
